An excerpt weighted towards active compounds, which were near 8.6% of everything screened.
Marburg entry: inhibitors of Marburg virus binding or entry into cells. Marburg virus pseudotype entry/binding inhibition, cell-based. Potency, µM (highest dose often 49.2 µM), without a hit: at the top dose activity change, negative = inhibition, hits mostly inhibitors. actives 6.5% (n = 18,000). AID 720532
LASV entry inh: blocks Lassa virus binding or cell entry; actives 4.1% (n = 18,000); Potency, µM (titrated, usually from 49.2 µM), for inactives: at the highest dose activity change, negative = inhibition, actives largely listed as inhibitors; AID 720533; Lassa virus pseudotyped entry inhibition, cell-based qHTS
Starred values were filed as active, the others as inactive; ! = not active in a repeat; [ ] = another dose, or the depositor's remark. The call rests on the fitted dose curve; tested in HEK293 cells. On the % scale 0 is the no-effect control and ±100 the full control effect; potency means the concentration at half of the fitted maximal effect.

What do the screens show for `CNCCC(Oc1ccc(C(F)(F)F)cc1)c1ccccc1` (stereo not drawn)?
Marburg entry: 7.08µM*; LASV entry inh: 17.8µM*!

How did COc1cc(C(CCN2CCOCC2)c2c(OC)cc(OC)c3c(-c4ccccc4)cc(=O)oc23)cc(OC)c1OC (stereo not drawn) do in these assays?
Marburg entry: 10µM*; LASV entry inh: 4.47µM*

What do the screens show for `CO[C@@]12C[C@@H](COC(=O)c3cncc(Br)c3)CN(C)[C@H]1Cc1cn(C)c3cccc2c13`?
Marburg entry: -1.2%; LASV entry inh: 3.7%

How did COc1ccc(OC)c(CNS(=O)(=O)c2ccccc2Br)c1 do in these assays?
Marburg entry: 17.8%; LASV entry inh: 12.9%

What do the screens show for `C[n+]1ccc(/C=C/c2ccc3ccccc3c2)cc1`?
Marburg entry: inconclusive; LASV entry inh: 11.2µM*

What do the screens show for `CCOC(=O)C1(c2ccccc2)CCN(CCC(C#N)(c2ccccc2)c2ccccc2)CC1`?
Marburg entry: 2.51µM*; LASV entry inh: 7.94µM*

How did COc1cccc(CN2C(=O)NC(C)(C3CCN(Cc4cnn(C)c4C)CC3)C2=O)c1OC (stereo not drawn) do in these assays?
Marburg entry: -16.6%; LASV entry inh: -15.3%

What do the screens show for `CCc1cc2c(nc1CC)CCN(CCC(C)=NO[C@@H]1O[C@H](COC(C)=O)[C@@H](OC(C)=O)[C@H](OC(C)=O)[C@@H]1OC(C)=O)C2`?
Marburg entry: -19.1%[8.59 µM]; LASV entry inh: 5.4%[8.59 µM]

What do the screens show for `C=CCc1ccccc1OCC(O)CNC(C)C` (stereo not drawn)?
Marburg entry: 11.2µM*; LASV entry inh: 1.1%

What do the screens show for `NCCCCCCNS(=O)(=O)c1ccc2c(Cl)cccc2c1`?
Marburg entry: 12.6µM*; LASV entry inh: 28.2µM*

How did O=C(CCCC[C@@H]1SC[C@H]2NC(=O)N[C@H]12)Nc1ccc(C(=O)O)cc1 do in these assays?
Marburg entry: 1.3%; LASV entry inh: 2.3%

Results for CCOC(=O)[C@]12C[C@@H]3CCN(C(=O)N(C(C)=O)[C@@H]1c1ccccc1)[C@@H]32 ?
Marburg entry: -9.4%[8.59 µM]; LASV entry inh: -0.7%[8.59 µM]

What do the screens show for `Cc1ccccc1C1(CC(=O)N2CCCC(C)C2)CC(=O)N(Cc2cccnc2)C1=O` (stereo not drawn)?
Marburg entry: 8.4%; LASV entry inh: -8.4%

Results for COc1ccc(OC)c(-c2cc(Cl)c3c(c2)CC(CNC(=O)C(C)N2CCOCC2)O3)c1 (stereo not drawn) ?
Marburg entry: -25.9%; LASV entry inh: -25.0%

What do the screens show for `CCOC(=O)c1c(C)cc(O)c(C=O)c1O`?
Marburg entry: -15.7%; LASV entry inh: -17.7%

How did CO[C@H]1[C@@H](O)C[C@H](O[C@H]2[C@@H](O)C[C@H](O[C@H]3[C@@H](O)C[C@H](O[C@H]4CC[C@@]5(C)[C@H](CC[C@@H]6[C@@H]5C[C@@H](O)[C@]5(C)[C@@H](C7=CC(=O)OC7)CC[C@]65O)C4)O[C@@H]3C)O[C@@H]2C)O[C@@H]1C do in these assays?
Marburg entry: 7.08µM*; LASV entry inh: inconclusive

What do the screens show for `CC(=O)O[C@H]1C[C@@H]2CC[C@@H]3[C@H](CC[C@@]4(C)[C@H]3C[C@H]([N+]3(C)CCCCC3)[C@@H]4OC(C)=O)[C@@]2(C)C[C@@H]1N1CCCCC1`?
Marburg entry: 26.2%; LASV entry inh: 2.1%

Results for CCN(CCCc1ccccc1)CCCc1ccccc1 ?
Marburg entry: 8.91µM*; LASV entry inh: inconclusive

What do the screens show for `CC(C)CCCC(C)C1CCC2C3CC=C4CC(O)CC[C@@]4(C)C3CC[C@@]12C` (stereo partly drawn)?
Marburg entry: 10.7%; LASV entry inh: -8.9%

Results for CN1C/C(=C/c2ccc(B(O)O)cc2)C(=O)/C(=C/c2ccc(B(O)O)cc2)C1 ?
Marburg entry: 6.31µM*; LASV entry inh: 12.6µM*

How did CCCCNc1cccc2c1S(=O)(=O)N[C@H](C)CO2 do in these assays?
Marburg entry: 47.7%; LASV entry inh: 9.0%

Results for COc1cc(SC)ccc1C(=O)N1CCC(Cc2ccccc2)CC1 ?
Marburg entry: -17.4%; LASV entry inh: 11.2µM*

What do the screens show for `COc1ccc2c(c1)O[C@@H]1c3ccc(OC)cc3OCC21` (stereo partly drawn)?
Marburg entry: 4.0%; LASV entry inh: -1.9%

Results for C=C(C)C(=O)OCCOC(=O)C(=C)C ?
Marburg entry: 3.2%; LASV entry inh: 1.7%

How did COc1cc(NCCCC(C)N)c2ncccc2c1 (stereo not drawn) do in these assays?
Marburg entry: 8.91µM*; LASV entry inh: 10µM*

What do the screens show for `NC(=O)c1cccc(Nc2nccc(Nc3cccc(F)c3)n2)c1`?
Marburg entry: -59.6%; LASV entry inh: 32.0%

Results for CC[C@H](C)[C@H](NC(=O)[C@H](CCC(=O)O)NC(=O)CNC(=O)[C@@H](NC(=O)[C@@H]1CCCN1C(=O)[C@@H](NC(=O)[C@@H]1CCCN1C(=O)[C@@H]1CCCN1C(=O)[C@H](CC(N)=O)NC(=O)[C@H](CC(N)=O)NC(=O)[C@@H](NC(=O)[C@H](CCSC)NC(=O)[C@H](Cc1c[nH]c2ccccc12)NC(=O)CNC(=O)[C@@H](NC(=O)[C@H](CCC(N)=O)NC(=O)[C@@H](N)CCC(=O)O)[C@@H](C)CC)[C@@H](C)O)[C@@H](C)CC)C(C)C)C(=O)O ?
Marburg entry: -1.5%; LASV entry inh: 3.9%

What do the screens show for `C[C@@H]1C=CCCO[C@]12C(=O)Nc1ccc(O)cc12`?
Marburg entry: 9.5%[8.59 µM]; LASV entry inh: -18.8%[8.59 µM]

Screens from PubChem.
